In all, about 39,000 compounds went through this assay and about 3,300 (8.5%) were called active. The full list was thinned out, with actives kept by preference.
Test system: HepG2
Assay: cytotoxicity call (relative viability < 0.9)
Conditions: 10 µM

SMILES | cytotoxicity call
Cn1c(CC#N)n[nH]c1=S | inactive
CC(=O)Nc1cc(C(C)C)c(C(C)C)cc1C(C)C | inactive
CC(C)CN(C(=O)COC(=O)c1c2c(nc3ccccc13)CCC2)c1c(N)n(Cc2ccccc2)c(=O)[nH]c1=O | inactive
Cc1cccc(S(=O)(=O)N2C[C@H](O)COC[C@@H]3O[C@@H](CC(=O)NCc4ccncn4)CC[C@H]32)c1 | inactive
CCOC(=O)c1c(CN2CCN(CCOCCO)CC2)n(-c2ccccc2)c2cc(Br)c(O)cc12 | active
C[C@H]1CN([C@@H](C)CO)C(=O)c2cc(NC(=O)CCCN(C)C)ccc2O[C@@H]1CN(C)C(=O)Nc1ccc2c(c1)OCO2 | inactive
C[C@@H]1CCCCO[C@@H](CN(C)C(=O)Nc2ccc(C(F)(F)F)cc2)[C@@H](C)CN([C@H](C)CO)C(=O)c2cc(N(C)C)ccc2O1 | inactive
CN1C(=O)c2cc(NC(=O)c3cnccn3)ccc2OC[C@H]2O[C@H](CC(=O)N[C@H]3CCN(Cc4ccccc4)C3)CC[C@@H]21 | inactive
C[C@@H]1CN([C@H](C)CO)C(=O)c2cc(NC(=O)Nc3ccccc3)ccc2O[C@@H](C)CCCCO[C@H]1CN(C)S(=O)(=O)c1ccc(Cl)cc1 | active
COc1ccc(OCc2c(-c3ccccc3)nnn2CC(=O)NS(=O)(=O)c2cccc(C#N)c2)cc1 | inactive
CCCn1c(=O)[nH]c2nc(-c3ccc(S(=O)(=O)N4CCN(c5ccc(Cl)cc5)CC4)cc3)[nH]c2c1=O | inactive
COc1ccc([Si](C)(C)[C@@H]2[C@@H](CC(=O)N3Cc4ccccc4C[C@H]3CO)O[C@]3(C(=O)N(Cc4ccc(N5CCOC5=O)cc4)c4ccccc43)[C@H]2C)cc1 | inactive
C[C@@H]1CCCCO[C@H](CN(C)C(=O)Cc2ccccc2)[C@H](C)CN([C@H](C)CO)C(=O)c2cc(NC(=O)CCC(F)(F)F)ccc2O1 | inactive
Cc1noc(C)c1NC(=O)N(C)C[C@H]1Oc2ccc(NC(=O)c3ccncc3)cc2C(=O)N([C@H](C)CO)C[C@H]1C | inactive
C[C@@H]1CN([C@H](C)CO)C(=O)c2cc(NC(=O)C3CCCCC3)ccc2O[C@@H](C)CCCCO[C@@H]1CN(C)Cc1ccc(Cl)c(Cl)c1 | inactive
CCO[C@H]1[C@H]2CC[C@@H]1N(C(=O)N(C)C)CCO2 | inactive
C[C@H](CO)N1C[C@H](C)[C@@H](CN(C)Cc2ccc(Oc3ccccc3)cc2)Oc2ccc(NC(=O)NC3CCCCC3)cc2C1=O | active
Clc1ccc(C(Cn2ccnc2)OCc2c(Cl)cccc2Cl)c(Cl)c1.O=[N+]([O-])O (stereo unspecified) | inactive
C[C@@H]1CN([C@@H](C)CO)S(=O)(=O)c2ccc(Br)cc2O[C@@H]1CN(C)C(=O)NC1CCCCC1 | inactive
O=S(=O)(NCCCCN(C/C=C/c1ccc(F)cc1)C/C=C/c1ccc(F)cc1)c1cccc2cnccc12 | active
O=C(N/N=C/[C@H](O)[C@@H](O)[C@H](O)[C@H](O)CO)c1ccccc1O | inactive

SMILES | cytotoxicity call
COc1cc2c(cc1OC)CN(C(=O)[C@@H]1[C@H]3C(=O)O[C@H](c4ccccc4)[C@H](c4ccccc4)N3[C@H](c3ccc(O)cc3)[C@@]13C(=O)Nc1ccc(C#CC4(O)CCCCCC4)cc13)CC2 | inactive
C[C@@H]1CN([C@H](C)CO)C(=O)c2cccc(NC(=O)c3cnccn3)c2O[C@@H]1CN(C)S(=O)(=O)c1ccc(Cl)cc1 | inactive
C[C@@H]1CN([C@@H](C)CO)C(=O)c2cc(NC(=O)Nc3ccc(C(F)(F)F)cc3)ccc2O[C@@H](C)CCCCO[C@@H]1CN(C)S(=O)(=O)c1cn(C)cn1 | inactive
N=C(N)NCCNS(=O)(=O)c1cccc2cnccc12 | active
Cc1cc(C)c2c(c1)NC(=O)C[C@H]2c1cccc(Cl)c1Cl | active
C[C@H](CO)N1C[C@H](C)[C@H](CN(C)C(=O)NC2CCCCC2)OCCCC[C@H](C)Oc2ccc(NS(=O)(=O)c3ccccc3)cc2C1=O | active
COc1ccc2c(c1)n(CCN)c(=O)n2C(=O)[C@@H]1C[C@H](C)CC[C@H]1C(C)C | active
COc1cccc(C#Cc2cnc3c(c2)C(=O)N([C@H](C)CO)C[C@H](C)[C@H](CN(C)C(=O)C2CCOCC2)O3)c1 | inactive
CC(C)(C)C(=O)Nc1c[nH]c(=O)[nH]c1=O | inactive
C[C@@H]1CN([C@@H](C)CO)C(=O)Cc2cc(NS(C)(=O)=O)ccc2O[C@H]1CN(C)S(=O)(=O)c1cn(C)cn1 | inactive
NC(=O)c1ccc[n+](CC(=O)N2CCCCC2)c1 | inactive
C#CCOc1ccc(-c2c(C(=O)NC3CCCCC3)oc(OC)c2S(=O)(=O)c2ccc(Cl)cc2)cc1 | active
COc1ccc([Si](C)(C)[C@@H]2[C@@H](CC(=O)N(CCO)Cc3ccccc3)O[C@]3(C(=O)N(Cc4cccc(N5CCC5=O)c4)c4ccccc43)[C@H]2C)cc1 | inactive
Fc1ccc(C2=NNC3=NCCN3C2)cc1F | inactive
C[C@@H]1CN([C@@H](C)CO)C(=O)Cc2cc(NC(=O)Nc3ccc4c(c3)OCO4)ccc2O[C@@H]1CN(C)Cc1ccc(C(F)(F)F)cc1 | inactive
O=C(C[C@H]1C[C@H]2c3cc(NC(=O)NC4CCCC4)ccc3O[C@H]2[C@H](CO)O1)NCc1ccc(Oc2ccccc2)cc1 | active
C[C@@H]1CN([C@@H](C)CO)C(=O)c2cc(NC(=O)Nc3ccccc3)ccc2O[C@@H]1CN(C)Cc1ccc(C(=O)Nc2ccccc2N)cc1 | active
Cc1ccc(S(=O)(=O)N(C)C[C@@H]2OCCCC[C@@H](C)Oc3ccc(NS(=O)(=O)c4ccc(F)cc4)cc3C(=O)N([C@H](C)CO)C[C@H]2C)cc1 | active
C[C@@H]1CCCCO[C@@H](CN(C)C(=O)Nc2cccc3ccccc23)[C@@H](C)CN([C@H](C)CO)C(=O)c2cc(NS(=O)(=O)c3ccc(Cl)cc3)ccc2O1 | inactive
COc1ccc(C#Cc2cccc(-c3nc(C(=O)N[C@@H]4CCN(Cc5ccccc5)C4)cc4c3[C@@H](CCO)N(S(=O)C(C)(C)C)C4)c2)cc1OC (stereo partly specified) | inactive
